This is a sample that favours compounds with a hit; in the whole collection about 21% have one here.
SARS PLP yeast – SARS-CoV PLP inhibition in yeast; 0.19% of 330,000 active; AID 485353; S. cerevisiae expressing SARS-CoV PLpro, growth rescue; Potency, µM (series often up to 32.9 µM), for inactives: top-dose activity, positive = growth rescue, usual class: activators; note: potency is the fitted concentration of half-maximal effect; 0% is about no effect; nearly all actives have a fitted effect of over 55% in size
Cycloheximide cs – counter-screen for Shiga toxin inhibitors: cycloheximide protein synthesis inhibition; cell reporter, cycloheximide protein synthesis inhibition counterscreen; max response, %; 12% of 300,000 active; in the data active = max response mostly above about 13%, no sharp cut-off; inactive = mostly below about 14%; note: read at 38.3 µM for the half of the compounds with a filed dose; 0% is about no effect
Shiga toxin inh – Shiga toxin inhibition | AID 2315 | Vero cells, Shiga toxin protein synthesis inhibition reporter | 9.2% of 290,000 active | inhibition, % at 38.7 µM; in the data active = inhibition mostly above about 28%, no sharp cut-off; inactive = mostly below about 43%; note: 0% is about no effect
Pf growth 96h – P. falciparum growth inhibition at 96 hours. P. falciparum luciferase reporter growth, 96 h. 6.9% of 320,000 active. Potency, µM (highest dose often 28.7 µM), without a hit: at the highest dose activity change, negative = inhibition, most hits filed as inhibitors; active = well fitted inhibition curve with a large enough effect; inconclusive = small, poorly fitted or top-dose-only effect, or another doubt; inactive = no such curve, though single readings can be large or run the other way; note: potency is the fitted concentration of half-maximal effect; % is set by controls: 0 for no effect and ±100 for the full control effect
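Plates of compound plus infected erythrocytes (2% hematocrit, 0.05% parasitemia final) incubate 96 hours, 37 C, 5% CO2. Detection reagent added; reduced luminescence from the parasites' luciferase reporter flags inhibition.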
Pf growth 48h – P. falciparum growth inhibition at 48 hours (one generation). P. falciparum luciferase growth in erythrocytes, 48 h. Potency, µM (titrated, usually from 28.7 µM), without a hit: at the highest dose activity change, negative = inhibition, most hits filed as inhibitors. 5.9% of 310,000 active. AID 504832; active = well fitted inhibition curve with a large enough effect; inconclusive = small, poorly fitted or top-dose-only effect, or another doubt; inactive = no such curve, though single readings can be large or run the other way; note: potency is the fitted concentration of half-maximal effect; % is set by controls: 0 for no effect and ±100 for the full control effect
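Cell-based growth assay: transgenic P. falciparum expressing firefly luciferase, cultured in red cells within RPMI 1640 containing 0.5% w/v Albumax, 24 mM bicarbonate and gentamycin. A drop in luciferase activity indicates inhibition.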
NS1 function inh – blocks influenza NS1 protein function | 0.4% of 270,000 active | Potency, µM (top dose mostly 46.1 µM), for the others: at the top dose activity, positive = more growth | AID 2326; note: potency is the fitted concentration of half-maximal effect; actives are rising curves; nearly all actives have a fitted effect of over 50% in size
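Read-out: OD600 growth recovery of NS1-expressing budding yeast. Cells grown overnight at 30C in -URA glucose medium, washed, resuspended and diluted 1:100 in 2% galactose assay medium, pH 6.0. Same strain lacking NS1 served as positive control.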
* = called active by the depositor; ? = inconclusive; · = no result given. Unless noted, calls come from the whole dose curve.

SMILES	SARS PLP yeast	Cycloheximide cs	Shiga toxin inh	Pf growth 96h	Pf growth 48h	NS1 function inh
COc1ccc(-c2nc(CS(=O)(=O)CC(=O)NC3CCC(C)CC3)c(C)o2)cc1 (stereo not given)	?	5.8	2.6	-29.1%	-31.5%	7.5%
O=C1NC(=O)C(CCc2ccncc2)(CCc2ccncc2)C(=O)N1CCc1ccccc1	-0.2%	-2.8	-10.9	2.94µM*	?	-8.8%
CCCN(CCC)CCCNC(=O)c1ccc2c(c1)N(CC)C(=O)c1ccccc1S2=O (stereo not given)	0.1%	-5.5	-5.3	·	?	-0.4%
NC(=O)N/N=C/C=C/c1ccccc1	-0.6%	-2.0	51.2	?	11.4%	-1.7%
Cc1cccc(NC(=O)CSc2nc3[nH]ncc3c(=O)n2-c2ccccc2)c1	6.0%	3.3	10.5	7.38µM*	-7.6%	?
Cc1ccccc1-n1ncc2c1CC(C)(C)CC2NC(=O)c1ccncc1 (stereo not given)	5.9%	1.9	-32.3	15.7%	-14.2%	-4.7%
O=C(Nc1ccccc1N1CCCC1)c1ccc(Cl)cc1Cl	-1.0%	-1.9	27.7	-1.7%	0.0%	-9.3%
CC(C)Oc1ccccc1-c1cc(C(=O)N/N=C/c2cccnc2)c2ccccc2n1	2.5%	8.2	-12.5	?	-8.7%	-65.8%
COC(=O)c1cc(-c2cc(OC)ccc2OC)nc2c1c(=O)n(C)c(=O)n2Cc1ccccc1	0.2%	5.3	-6.3	2.08µM*	?	-41.9%
O=C(Nc1cccc(S(=O)(=O)NCc2ccco2)c1)c1cc(-c2ccccc2)nc2ccccc12	-6.6%	36.3*	22.9	?	-2.4%	7.9%
NNC(=O)c1ccc(Cn2cc(Cl)cn2)o1	-0.9%	18.4*	24.5	31.1%	-5.1%	-0.1%
COc1ccc2c(c1)CC/C(=C\c1ccc(C)o1)C2=O	-5.9%	56.0*	90.8*	58.6%	11.3%	-12.4%
O=S(=O)(NCc1csc(-c2cccnc2)n1)c1ccc2c(c1)OCCO2	8.6%	-4.3	-4.8	2.94µM*	-2.6%	0.5%
Cc1ccccc1C(=O)NCC(=O)NNC(=O)c1cccc(Cl)c1	-1.1%	·	·	?	1.5%	·
Cc1ccc(N/C=C2/Sc3ccccc3NC2=O)cc1	0.1%	45.2*	70.2*	296.1%	172.3%	0.1%
O=C(NCc1ccc2c(c1)OCO2)c1nc(S(=O)(=O)Cc2ccccc2)ncc1Cl	-2.3%	27.1*	32.4	-7.4%	-2.4%	-7.6%
CCCC(=O)Oc1ccc(-c2nccc(C(OC)OC)n2)cc1	-0.9%	22.1	51.9*	59.1%	85.9%	·
O=C(NNC(=O)C1CCN(S(=O)(=O)c2ccc(Cl)cc2)CC1)c1ccccc1	-1.0%	0.9	-11.4	24.9%	28.7%	?
CN(C)CCNc1c2c(c(C#N)c3nc4ccccc4n13)CCCC2	-11.2%	-4.8	-3.1	?	?	-11.4%
Cc1noc(/C=C/c2ccccc2F)c1S(=O)(=O)N1CCC(C(=O)N2CCN(C)CC2)CC1	2.1%	-1.9	-3.5	-19.7%	-0.7%	-10.0%
Cc1nc2ccccc2c(=O)n1/N=C/c1ccc([N+](=O)[O-])o1	-6.6%	33.6*	55.5*	5.86µM*	13.1µM*	-56.2%
CCc1ccc(S(=O)(=O)Nc2c(C)n(C)n(-c3ccccc3)c2=O)cc1	1.0%	-3.4	-3.2	0.7%	2.1%	3.3%
COc1ccc(NC(=S)N/C(=N/CS(=O)(=O)c2ccccc2)c2ccccc2)cc1	-19.8%	35.2*	69.7*	13.9%	208.9%	-3.3%
Cc1ccccc1C(=O)NC(=S)Nc1cccc(NC(=O)C(C)C)c1	0.2%	27.4*	41.6	22.6%	13.6%	5.7%
CCCC(C)NC(=O)c1ccc(-c2ccccc2)cc1 (stereo not given)	-8.5%	27.2*	86.4*	25.6%	276.4%	·
SMILES	SARS PLP yeast	Cycloheximide cs	Shiga toxin inh	Pf growth 96h	Pf growth 48h	NS1 function inh
Cc1c(Br)c([N+](=O)[O-])nn1CC(=O)c1ccccc1	-0.8%	-2.9	2.7	56.9%	20.9%	-8.9%
O=C(COC(=O)c1nc(Cl)ccc1Cl)c1ccccc1Cl	0.2%	·	·	39.3%	-3.8%	·
O=C(CNC1CC1)Nc1cc(C(F)(F)F)ccc1Cl	-0.9%	12.8	12.1	1.47µM*	1.17µM*	7.0%
Cc1cc(C(=O)NC(=S)Nc2cccc(NC(=O)C(C)C)c2)ccc1[N+](=O)[O-]	-24.5%	35.6*	9.8	97.8%	21.8%	-1.1%
Oc1ccc(CN2CCCCC2)nc1-c1ccccc1	4.3%	-1.6	-26.6	?	0.522µM*	-0.9%
O=C(O)c1nnsc1COCc1ccccc1	·	·	·	·	·	-3.1%
O=C(CSc1nnc(NC(=O)c2ccccc2F)s1)NCC1CCCO1 (stereo not given)	9.0%	17.1*	18.9*	85.1%	68.8%	18.0%
Cc1ccc(C(=O)OC(C)C(=O)Nc2ccc3c(c2)OCO3)c(O)c1 (stereo not given)	-3.8%	·	·	149.9%	105.0%	·
CCOC(=O)C1(Cc2cccc(OC)c2)CCN(Cc2ccc(C)s2)CC1	1.0%	-1.2	-8.3	?	?	-2.9%
CC(=O)c1csc(COc2ccccc2)n1	-0.9%	16.6*	35.2	85.8%	65.8%	-6.4%
Cn1cnnc1SCC(=O)Nc1nc(-c2ccccc2)cs1	-1.5%	13.0*	4.7	?	-11.9%	4.9%
CC[C@H](C)[C@H](NC(=O)CN)C(=O)N[C@@H](CC(C)C)C(=O)NCC(=O)N[C@@H](Cc1ccccc1)C(=O)N[C@H](C(=O)N[C@@H](Cc1ccccc1)C(=O)N[C@H](C(=O)N[C@@H](CC(C)C)C(=O)O)[C@@H](C)O)C(C)C	·	-0.9	-7.3	·	·	·
CCNC(=O)/C=C/c1ccccc1[N+](=O)[O-]	-0.6%	-5.7	4.6	?	22.7%	1.3%
O=C(Nc1cccnc1)c1cnn2cccnc12	-2.0%	-0.5	23.9	?	23.4%	-5.8%
CC1C(=O)Nc2ccccc2N1C(=O)c1ccccc1 (stereo not given)	-0.1%	-1.9	-8.6	15.6%	5.0%	·
CN(CC(=O)NCCC1=CCCCC1)S(=O)(=O)c1ccc2c(c1)CCC(=O)N2	1.8%	-3.7	17.2	3.29µM*	?	-4.3%
CCOC(=O)c1c(/N=C/N(C)C)sc(/C=N/Nc2ccccc2)c1-c1ccc(Cl)cc1	1.2%	-4.4	-6.2	3.29µM*	13.1µM*	15.8%
CC1CCCCN1CCCNC(=O)c1cc(Br)c(Br)[nH]1 (stereo not given)	-0.9%	-1.0	-2.6	-11.1%	-1.5%	-2.6%
O=C(O)C1C2CCC(O2)C1C(=O)Nc1cccc(Cl)c1 (stereo not given)	0.7%	1.9	-4.4	1.9%	-3.8%	-12.5%
O=C(COc1ccc(Br)cc1Cl)NC(=O)NC1CCCC1	-0.1%	·	·	159.1%	174.1%	·
Cc1c(C(=O)NCCC2=CCCCC2)oc2ccc(S(=O)(=O)N3CCOCC3)cc12	-3.0%	6.7	-17.8	33.7%	11.7µM*	-10.3%
CCOC(=O)[C@H]1[C@H]2COc3ccc(Cl)cc3[C@@H]2N2C(=O)c3ccccc3NC(=O)[C@@]12C	-10.8%	·	·	?	?	·
c1cncc(C(c2nnnn2C2CCCCC2)N2CCCCC2)c1 (stereo not given)	-0.4%	-1.3	-4.8	-3.5%	14.7µM*	-0.8%
Cc1nn(C)cc1C(=O)/C=C/c1ccc([N+](=O)[O-])cc1	4.0%	11.5	3.5	4.65µM*	13.1µM*	3.2%
